# Measured values taken from PubChem BioAssay AID902 (National Center for Advancing Translational Sciences (NCATS), 2007).
# Where “and” joins values, the source holds several entries; their conditions need not be identical. Equal values may be shown once. Hit rate of the full screen: of about 130,000 compounds, about 1,900 (1.5%) were called active. Roughly 5% stayed inconclusive and do not appear here. This is one part of a sample in which actives are shown more often than they occur. The call rests on the fitted dose curve; in most records, active means well fitted cell-killing curve with a large enough effect; inconclusive means small, poorly fitted or top-dose-only effect; inactive means no such curve, though single readings can be large or run the other way. Some compounds were tested as several samples or in several runs, with calls that do not always agree.
# Assay: qHTS Screen for Compounds that Selectively Target Cancer Cells with p53 Mutations: Cytotoxicity of p53ts Cells at the Nonpermissive Temperature; further: nearly all actives have a fitted effect of over 55% in size
# Settings: H1299-p53A138V viability at 39C, ATP luminescence, 24 h; series mostly up to 46.1 µM; activity change, negative = cell killing: at the top concentration
# On the % scale 0 is the no-effect control and ±100 the full control effect; potency means the concentration at half of the fitted maximal effect.
SMILES,"activity change, negative = cell killing",Potency
Fc1ccc2nc(N3CCCCC3)sc2c1,7.22% (inactive),
Cc1ccc2c(=O)c(C(=O)c3cccc(Cl)c3)cn(CC(=O)NCc3ccccc3)c2n1,23.8% (inactive),
COc1cccc(-n2cc(C(=O)NCc3cccc(Cl)c3)c3ccccc3c2=O)c1,-14.9% (inactive),
Cc1nn2c(=O)cc(COC(=O)c3cccc(NC(=O)COc4ccccc4Cl)c3)nc2s1,,12.6 µM (active)
Cc1c(NC(=O)Cc2ccccc2)cccc1-c1nc2cccnc2s1,0.432% (inactive),
O=C(CCS(=O)(=O)c1ccccc1)N(Cc1cccnc1)c1nc2c(F)cccc2s1,,31.6 µM (active)
CN(C)S(=O)(=O)c1ccc(C(=O)N(Cc2cccnc2)c2nc3c(F)cc(F)cc3s2)cc1,-14.5% (inactive),
Cn1c(=NC(=O)CSCC(=O)N2CCCCC2)sc2ccccc21,-4.22% (inactive),
COC(=O)c1ccc2c(=O)n(CC3CCCO3)c(=S)[nH]c2c1 (stereo unspecified),9.84% (inactive),
CCCc1nnc(NC(=O)CN2C(=O)c3ccccc3S2(=O)=O)s1,,12.6 µM (active)
Cc1ccc(O)c(NC(=O)CCS(=O)(=O)c2nc(-c3ccc4c(c3)OCO4)cc(C(F)(F)F)n2)c1,,3.16 µM (active)
CN1CCC[C@@H]1CCO[C@](C)(c1ccccc1)c1ccc(Cl)cc1,,inactive and 12.6 µM (active)
COc1cccc(C(=O)Nc2ccc3nc4n(c(=O)c3c2)CCCCC4)c1,-25.8% (inactive),
O=C(Nc1cccnc1)c1ccc2c(c1)OCO2,-11.1% (inactive),
CC(C)(C)c1csc(NC2=NS(=O)(=O)c3ccccc32)n1,,12.6 µM (active)
CC(=O)N1CCc2cc(Br)cc(S(=O)(=O)CCC(=O)NCCc3ccc(Cl)cc3)c21,-2.18% (inactive),
Cn1c(=O)c2sccc2n2c(CCC(=O)NCc3ccccc3Cl)nnc12,-15.6% (inactive),
CCc1cccc(-n2nnc(-c3nsc(NC(=O)c4ccc(C)cc4)n3)c2C)c1,7.17% (inactive),
c1ccc(-c2nc(NCc3ccco3)c3ccccc3n2)cc1,-12.3% (inactive),
CN1CCCC1CCO[C@@](C)(c1ccccc1)c1ccc(Cl)cc1 (stereo partly specified),-25.6% (inactive),
COc1ccc(CCNC(=O)c2cc(-c3ccc4c(c3)OCO4)on2)cc1OC,-2.99% (inactive),
O=C(Cn1nnc(-c2ccccc2)n1)NCc1ccccc1,6.92% (inactive),
CCc1nn(CC(=O)Nc2cc(C)cc(C)c2)c(=O)c2cc3sccc3n12,-9.46% (inactive),
CCOc1ccc(NC(=O)Nc2cc(C)on2)cc1,-22.6% (inactive),

SMILES,"activity change, negative = cell killing",Potency
CCC(=O)N1CCc2cc(S(=O)(=O)NCCC(=O)Nc3cccc(C)c3C)ccc21,-12.6% (inactive),
COc1ccc(CCN2C(=O)c3[nH]nc(-c4ccccc4O)c3C2c2ccc(C)cc2)cc1OC (stereo unspecified),-18.7% (inactive),
Cc1ccsc1C(=O)OCC(=O)c1cc(C)n(CC2CCCO2)c1C (stereo unspecified),,7.94 µM (active)
Cc1ccc(Nc2c(-c3ccc(C)s3)nc3ccccn23)cc1,1.41% (inactive),
Cc1ccsc1C(=O)OCC(=O)c1cc2ccccc2o1,-18.4% (inactive),
O=C(CN1CCN(C2CCCCC2)CC1)Nc1ccccc1N1CCCCC1,,15.8 µM (active)
O=C(c1cccc(Br)c1)N1CCN(Cc2cc(=O)n3nc(-c4ccccc4)sc3n2)CC1,8.96% (inactive),
COc1ccc(Br)cc1CNC(=O)c1cc(=O)[nH]c2ccc(S(=O)(=O)N3CCCC3)cc12,-16.2% (inactive),
Cn1c(=O)nc2n(-c3ccc(Br)cc3)c3cccc(Cl)c3cc-2c1=O,8.85% (inactive),
CCCOc1ccc(C2c3c(-c4ccccc4O)n[nH]c3C(=O)N2Cc2cccnc2)cc1 (stereo unspecified),,12.6 µM (active)
CC1=C(c2ccc(Cl)cc2)S(=O)(=O)N=C1N1CCN(c2cc(C)ccc2C)CC1,0.663% (inactive),
CCCCOc1ccc(CN2C(=O)C(=O)c3cc(Br)cc(C)c32)cc1OC,,7.94 µM (active)
Cc1ccc(CNC(=O)CN2CCN(Cc3ccc(Cl)cc3)C2=O)cc1,-8.84% (inactive),
O=C(Nc1ccc(NC(=O)c2cccs2)cn1)c1ccco1,,10 µM (active)
Cc1c(C(=O)N2CC(C)OC(C)C2)sc2nc(-c3ccccc3)cn12 (stereo unspecified),-12.2% (inactive),
Cc1cc(C(=O)COC(=O)CCCN2C(=O)c3ccccc3C2=O)c(C)n1C,3.08% (inactive),
Cc1ccccc1CSCCNC(=O)C1CCN(S(=O)(=O)Cc2ccccc2)CC1,-6.07% (inactive),
COc1cc(CNCCSc2nnnn2C)ccc1OCc1ccc(Cl)cc1Cl,,25.1 µM (active)
CCN(CCCNC(=O)CSc1cc(=O)n(C)c2cc(Cl)ccc12)c1cccc(C)c1,3.74% (inactive),
CCOc1ccccc1CNCc1c(C(=O)O)c(C)n(Cc2ccc(C)cc2)c1C,5.24% (inactive),
CCc1cccc(NC(=O)Cn2nc(CC)n3c(cc4cc(C)ccc43)c2=O)c1,,25.1 µM (active)
CCCCc1nn2c(=O)cc(COC(=O)c3ccc(NC(=O)c4ccccc4C)cc3)nc2s1,-22% (inactive),
COc1ccc2cc(CNc3ccc(OC)c(OC)c3)c(=O)n(CC(=O)Nc3ccccc3F)c2c1,3.23% (inactive),
Cc1c(Cl)cccc1NC(=O)c1noc2c1CCCC2,-20.5% (inactive),

SMILES,"activity change, negative = cell killing",Potency
COc1cccc(NC(=O)CSc2cc(=O)n(C)c3ccc(Cl)cc23)c1,-18.7% (inactive),
Cc1ccc(O)c(NC(=O)c2cc(-c3ccc(F)cc3)no2)c1,-18.6% (inactive),
Cc1nn2c3cc(N4CCOCC4)ccc3nc2c2ccccc12,,2 µM (active)
Cc1nc2sc(C(c3ccco3)N3CCOCC3)c(O)n2n1 (stereo unspecified),11.5% (inactive),
O=C(NCC(c1cccnc1)N1CCc2ccccc21)c1cccc(C(F)(F)F)c1 (stereo unspecified),-29.6% (inactive),
CCS(=O)(=O)N1CCc2cc(C(=O)NCc3ccc(C)cc3)ccc21,-3.8% (inactive),
COc1cccc(CNC(=O)CSc2c3c(nc4cc(Cl)ccc24)CCCC3)c1,24.3% (inactive),
O=C(CN1C(=O)C2C3CCC(C3)C2C1=O)Oc1ccc2ccccc2c1 (stereo unspecified),26.2% (inactive),
CCOc1ccc(N(Cc2ccccc2)C(=O)c2nc(SCC)ncc2Cl)cc1,-14.9% (inactive),
Cc1cccc(-n2ncc3c(N4CCc5ccccc54)ncnc32)c1,-5.45% (inactive),
COc1cccc(-c2n[nH]c3c2C(c2cccc(O)c2)N(C)C3=O)c1 (stereo unspecified),4.1% (inactive),
COc1ccc(-n2ncc3c(N4CCc5ccccc54)ncnc32)cc1,-10.2% (inactive),
CCOc1ccc(-c2cc3nc(C4CCN(C(=O)OC(C)(C)C)CC4)c(C(=O)Nc4cccc(CC)c4)cn3n2)cc1,-8.99% (inactive),
CC1CCCN(S(=O)(=O)c2ccc3[nH]c(=O)cc(C(=O)NCCc4ccc(Cl)cc4)c3c2)C1 (stereo unspecified),-14.2% (inactive),
c1ccc2[nH]c(NCCN3CCOCC3)nc2c1,2.07% (inactive),
Cc1cccc(CSc2nc3ccncc3n2CC(=O)N(C)C2CCCCC2)c1,-7.28% (inactive),
COc1ccccc1N1CCN(C(=O)CN(Cc2ccc(Cl)cc2)S(C)(=O)=O)CC1,-9.34% (inactive),
CCCS(=O)(=O)c1ncc(Cl)c(C(=O)Nc2scc(-c3ccccc3)c2C(=O)OCC)n1,,7.94 µM (active)
CC1(C)CC(=O)c2cc(OCC(=O)NCC3CCCO3)ccc2O1 (stereo unspecified),-4.39% (inactive),
Cc1nn2c3ccccc3nc2n(C)c1=O,0.337% (inactive),
COc1ccc(C)cc1NC(=O)CCc1c(C)nn(-c2ccc(N3CCOCC3)nn2)c1C,-14.8% (inactive),
CCCN(CCC)C(=O)Cn1c(=O)n(-c2ccc(Cl)cc2)c(=O)c2c3c(sc21)CCCCC3,-16.4% (inactive),
CCC(CC)c1nnc(NS(=O)(=O)Cc2ccccc2)s1,2.97% (inactive),
CCOc1ccc(-n2c(C)nc3c(cnn3-c3ccc(C)cc3)c2=O)cc1,6.42% (inactive),

SMILES,"activity change, negative = cell killing",Potency
CSc1nc(Nc2ccc(F)cc2)cc(-c2ccccc2)n1,,12.6 µM (active)
O=C(Nc1c2c(nc3ccccc13)CCCC2)c1ccccc1Br,-2.5% (inactive),
CCOc1ccc(C(=O)Nc2ccncc2)cc1,-23% (inactive),
CCC(C(=O)Nc1cccc(-c2nc3cccnc3s2)c1C)c1ccccc1 (stereo unspecified),18.6% (inactive),
O=C(O)c1ccc(Cn2c(SCc3ccc(F)cc3)nc3ccncc32)cc1,-19.3% (inactive),
COc1ccc(S(=O)(=O)c2c(Nc3ccc(C)cc3)sc(C(=O)c3ccc(C)cc3)c2N)cc1,-1.53% (inactive),
CCC(C)NC(=O)Cn1c(=O)n(-c2ccc(Cl)cc2)c(=O)c2c3c(sc21)CCCC3 (stereo unspecified),-4.46% (inactive),
Cc1ccc(C)c(N2CCN(c3ccc4cc(S(=O)(=O)N5CCC(C)CC5)ccc4n3)CC2)c1,-15.3% (inactive),
CC1=C(c2ccc(C)cc2)S(=O)(=O)NC1=NCCCN1CCN(c2cc(C)ccc2C)CC1,35.5% (inactive),
CCSc1ncc(Cl)c(C(=O)Nc2cc(C)ccc2C)n1,-3.08% (inactive),
CCC(=O)Oc1cccc(C(=O)Nc2ccc(-c3nnc(-c4ccco4)o3)cc2)c1,-4.05% (inactive),
COc1ccc(Cn2c(=O)c3oc4ccccc4c3n(CC(=O)Nc3ccc(F)cc3F)c2=O)cc1,-13.5% (inactive),
CCOc1ccc(NC(=O)c2ncoc2-c2ccco2)cc1,,7.94 µM (active)
CCOC(=O)Cc1ccc(NC(=O)Nc2c[nH]c(=O)[nH]c2=O)cc1,-11.2% (inactive),
CC(C)(C)c1ccc(C(=O)N2CCC(c3nc(-c4ccc(S(=O)(=O)N5CCCC5)cc4)no3)CC2)cc1,-24.5% (inactive),
Cc1ccc(NC(=O)c2cccc(N(C)C)c2)cc1NC(=O)c1ccc(O)cc1,,7.94 µM (active)
Cc1ccc(C(=O)Nc2ccc3[nH]c(=O)c(=O)[nH]c3c2)cc1,-13.9% (inactive),
Cc1c(C(=O)NCc2ccccc2Br)oc2ccc3c(c12)C(=O)CC(C)(C)O3,,15.8 µM (active)
Cc1ccc(Cl)cc1NC(=O)CSc1nc2ccccc2nc1Cc1ccccc1,-27.2% (inactive),
O=C(c1cccc(Cl)c1)N1CCN(CCc2ccncc2)CC1,0.144% (inactive),
CN(C)CCCn1c(-c2ccc(Cl)cc2)csc1=Nc1ccccc1,-9.09% (inactive),
Cn1c(=O)n(Cc2c(F)cccc2Cl)c(=O)c2c1nc1n2CCN1c1ccc(F)cc1,-11.7% (inactive),
COc1ccc(/C=C/NC(=O)Cc2ccc(OC)c(OC)c2)cc1,-6.46% [at 9.22 µM] (inactive) and 8.2% [at 9.22 µM] (inactive),
Cc1sc(C2C(C#N)=C(N)N(c3cccc(Cl)c3)C3=C2C(=O)CCC3)cc1CN1CCOCC1 (stereo unspecified),7.17% (inactive),
